In PubChem BioAssay (NCI):
The panel holds about 83,000 compounds, 20% with a hit somewhere; the sample as a whole holds those more often.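 Single-concentration screen, 48 h exposure, 96-well plates. Endpoint: percent growth. Below 10 = active.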 Unmarked numbers belong to inactive results. Active and inactive are the calls of the source.

How the values were obtained:
Test in all cases: NCI-60 one-dose screen, 48 h (100 = growth as untreated, 0 = no growth, -100 = all killed)
Conditions in all cases: 10 µM unless noted
NCI-H226 lung = test system: NCI-H226 lung
NCI-H322M lung = test system: NCI-H322M lung
HOP-62 NSCLC = test system: HOP-62 NSCLC
NCI-H460 lung = test system: NCI-H460 lung
HOP-92 NSCLC = test system: HOP-92 NSCLC
NCI-H522 lung = test system: NCI-H522 lung
A549/ATCC NSCLC = test system: A549/ATCC NSCLC
786-0 renal = test system: 786-0 renal
NCI-H23 lung = test system: NCI-H23 lung
COLO 205 colon = test system: COLO 205 colon

Row | SMILES | growth (NCI-H226 lung) | growth (NCI-H322M lung) | growth (HOP-62 NSCLC) | growth (NCI-H460 lung) | growth (HOP-92 NSCLC) | growth (NCI-H522 lung) | growth (A549/ATCC NSCLC) | growth (786-0 renal) | growth (NCI-H23 lung) | growth (COLO 205 colon)
1 | COC(=O)c1ccc2c(c1)n(Cc1ccc3ccccc3c1)c[n+]2Cc1ccc2ccccc2c1 | 61.3% | 57.2% | 63.8% | 28.6% | -10.7% (active) | 26.3% | 75% | 70.3% | – | –
2 | C[C@H]1[C@H](C)CC[C@]2(C(=O)OCCOCCOCC[P+](c3ccccc3)(c3ccccc3)c3ccccc3)CC[C@]3(C)C(=CC[C@@H]4[C@@]5(C)CC[C@H](OC(=O)C(Cl)Cl)C(C)(C)[C@@H]5CC[C@]43C)[C@H]12 | 15% | 27.8% | – | 6.27% (active) | -26.6% (active) | -15.3% (active) | 11.2% | -38.3% (active) | 5.49% (active) | -7.06% (active)
3 | Cc1nc(C)c(C)nc1C | 104% | 103% | – | 109% | 103% | 84.6% | 86.6% | 96.9% | 102% | 119%
4 | COC(=O)c1ccc(NC(=O)CSc2nc(-c3ccc(F)cc3)nc3ccccc23)cc1 | 87.4% | 89.5% | – | 60.7% | 77.7% | 76.9% | 86.1% | 105% | 81.7% | 93.8%
5 | O=C(Nc1cc(=O)[nH]c(=O)[nH]1)C(Cl)Cl | 102% | 95.5% | 106% | 109% | 98.8% | 90.3% | 97.4% | 107% | – | 122%
6 | COc1ccc(/C=C/C(=O)c2ccc(NC(=O)CSc3nnc(-c4ccc(OC)c(OC)c4)n3-c3ccccc3)cc2)cc1 | 80.7% | 99.1% | – | 91.3% | 52.7% | -60.9% (active) | 80% | -67% (active) | 21.3% | 26.7%
7 | COc1ccc(/C=C(/C(=O)N2CCCC2)c2cc(OC)c(OC)c(OC)c2)cc1 | 69.2% | 45.7% | – | 13.6% | 47.9% | 26.3% | 36.1% | 35.3% | 34% | 4.08% (active)
8 | COc1ccc(-c2nc(C#N)c(NCC(c3ccc(Cl)cc3)N3CCCCC3)o2)cc1 (stereo unspecified) | 96% | 83.7% | – | 101% | 89.3% | 84.6% | 93.5% | 92.5% | 91.7% | 87.6%
9 | c1ccc2nc(N3CCOCC3)c(N3CCCCC3)nc2c1 | 95.8% | 95.9% | 94.1% | 105% | 84.5% | 85.3% | 96.9% | 102% | – | 110%
10 | Cc1cnc(SCc2ccc(Cl)cc2Cl)nc1Nc1ccc(Cl)c(Cl)c1 | 101% | 82% | 93.4% | 92.2% | 76% | 66.7% | 78.2% | 92.3% | – | 117%
11 | C=C1C(=O)O[C@H]2[C@H]1CC/C(COC(=O)c1cn(C)c3ccccc13)=C\CC[C@@]1(C)O[C@@H]21 | -36.5% (active) | 85.2% | 32.4% | 39.7% | -57.9% (active) | -85.1% (active) | 51.4% | -63% (active) | – | -80.4% (active)
12 | Cc1cc(NC(=O)CNc2nc(Oc3ccc(F)cc3)nc(-c3ccc(F)cc3)n2)ccc1Cl | 98.9% | 98.7% | 94.5% | 99.3% | 97.7% | 85.7% | 87.1% | 99.5% | – | 112%
13 | COc1ccc(-c2cn(-c3ccc(Cl)cc3)c(=S)[nH]2)cc1OC | 63.2% | 57.4% | 38.4% | 37.9% | – | 49.4% | 72% | 1.85% (active) | – | 44.2%
14 | CCCCN(CCCC)CC(CN(CC)CC)OC(=O)Nc1ccccc1 (stereo unspecified) | 103% | 85% | 75.4% | 105% | 75% | 74.7% | 92.9% | 83% | – | 79.6%
15 | CC(C)NS(=O)(=O)c1cccc(-c2ccc3c4c(n(CCCN(C)C)c(=O)c3c2)-c2ccccc2C4=O)c1 | 92.9% | 104% | 101% | 28.5% | 114% | 86.7% | 83.5% | 33.8% | – | 98.9%
16 | COc1ccc2c(c1)/C(=C1\S/C(=N/c3nnc(C)s3)NC1=O)C(=O)N2Cc1ccc(Cl)cc1 | 56.5% | 49.9% | 66.8% | 8.75% (active) | 26% | 45.8% | 36.2% | 49.2% | – | 79.9%
17 | CCOC(=O)NC(Cc1ccccc1)c1ccccc1 (stereo unspecified) | 98.8% | 114% | 99.6% | 111% | 87.4% | 87.1% | 99.1% | 96.6% | – | 105%
18 | CC(C)NS(=O)(=O)c1cccc(-c2ccc3c(=O)n(CCCN)c4c(c3c2)C(=O)c2ccccc2-4)c1 | 93.4% | 115% | – | 102% | 105% | 85.3% | 102% | 98% | – | 106%
19 | CCN1CCC[C@H]1c1cc(O)c2c(c1OC)C[C@H]1C[C@H]3[C@H](N)C(=O)C(C(N)=O)=C(O)[C@@]3(O)C(=O)C1=C2O | 1.47% (active) | -2.43% (active) | -12% (active) | 2.84% (active) | -3.43% (active) | -21.4% (active) | 6.12% (active) | 3.89% (active) | – | -18.7% (active)
20 | CCOC(=O)c1c(-c2ccc(O)cc2)c(C#N)c2c(C#N)c(N)nn2c1N | 69.3% | 95.1% | 66.6% | 74.3% | 41.7% | 39.2% | 80.7% | 93% | – | 74.6%
21 | Nc1c(C(=O)Nc2ccccc2Cl)sc2nc3c(cc12)CN(Cc1ccccc1)CC3 | 91.5% | 92.4% | 104% | 93.4% | 109% | 88.2% | 112% | 99% | – | 95.5%
22 | CCCCn1c2cc(OCc3cn(-c4ccc(Cl)cc4)nn3)ccc2c2ccnc(C)c21 | 52.3% | 56.6% | 41.2% | 21.5% | 36.9% | 24.2% | 42.1% | -10.3% (active) | – | 21.9%
23 | NS(=O)(=O)c1ccc(-n2ncc(NC(=O)Nc3ccc(S(=O)(=O)Nc4nccs4)cc3)c2-c2ccccc2)cc1 | 104% | 106% | 94.4% | 108% | 106% | 98.4% | 98.5% | 95.6% | – | 108%
24 | O=c1[nH]c2ccccc2cc1-c1nc2ccncc2[nH]1 | 79.6% | 110% | 101% | 62.4% | 64.3% | 90.7% | 90.4% | 88.6% | – | 83.3%
25 | C=C1C(=O)O[C@H]2[C@H]1CC/C(COC(=O)c1c[nH]c3ccccc13)=C\CC[C@@]1(C)O[C@@H]21 | -78.3% (active) | 16% | -43.3% (active) | 2.46% (active) | -59.7% (active) | -66.7% (active) | -7.16% (active) | -92% (active) | – | -53.5% (active)
26 | Nc1c(C(=O)Nc2cccc3ccccc23)sc2nc3c(cc12)COCC3 | 98% | 82.4% | 39.9% | 31.1% | 61.1% | 26.4% | 50.9% | 38.6% | – | 58.7%
